# The whole screen tested about 39,000 compounds, of which about 1,500 (3.8%) were called active. The full list was thinned out, with actives kept by preference.
# System: HSkMC (human skeletal muscle cells)
# Test: cytotoxicity call (relative viability < 0.9)
# Settings: 10 µM
row,Structure (SMILES),cytotoxicity call
1,CCC(=C/[C@H](C)C/C=C/C(C)=C/[C@@H](C)C(=O)[C@@H](C)[C@H](O)[C@@H](C)C/C(C)=C/C(=O)O)/C=C/[C@@H]1OC(=O)C=C[C@@H]1C,active
2,OC[C@H]1O[C@H](n2cnc3cncnc32)[C@@H](O)[C@@H]1O,active
3,c1ccc(Cn2c(-c3ccc(OC[C@H](C4CCNCC4)n4c(-c5ccccc5)nc5ccccc54)cc3)nc3ccccc32)cc1,active
4,C[C@@H]1CN([C@H](C)CO)S(=O)(=O)c2ccc(-c3ccc(C(=O)N(C)C)cc3)cc2O[C@@H]1CN(C)C(=O)C1CC1,inactive
5,O=C(CCCCCCC(=O)Nc1ccc([C@H]2C[C@H](c3ccccc3)O[C@H](c3cccc(Oc4ccccc4)c3)O2)cc1)NO,inactive
6,C[C@H](CO)N1C[C@H](C)[C@H](CN(C)Cc2ccc(C(F)(F)F)cc2)Oc2c(NS(=O)(=O)c3ccc(Cl)cc3)cccc2C1=O,active
7,COc1ccc(S(=O)(=O)Nc2ccc3c(c2)C(=O)N([C@H](C)CO)C[C@H](C)[C@@H](CN(C)C(=O)Nc2c(C)noc2C)OCCCC[C@H](C)O3)cc1,inactive
8,C[C@H]1CN([C@@H](C)CO)C(=O)c2cc(NS(=O)(=O)c3ccc(Cl)cc3)ccc2O[C@@H]1CN(C)Cc1ccc(-c2ccccc2)cc1,inactive
9,C[C@@H]1CN([C@@H](C)CO)C(=O)CCCn2cc(nn2)CO[C@@H]1CN(C)C(=O)Nc1cccc(C(F)(F)F)c1,inactive
10,CC(C)NC(=O)N(C)C[C@@H]1Oc2ccc(NS(=O)(=O)c3ccccc3)cc2C(=O)N([C@H](C)CO)C[C@@H]1C,inactive
11,COc1ccc(NC(=O)N(C)C[C@@H]2Oc3c(NS(C)(=O)=O)cccc3C(=O)N([C@@H](C)CO)C[C@@H]2C)cc1,inactive
12,C[C@H]1CN([C@@H](C)CO)C(=O)Cc2cc(NC(=O)Nc3ccc(C(F)(F)F)cc3)ccc2O[C@H]1CN(C)Cc1ccc2c(c1)OCO2,active
13,Cc1cc(C(=O)Nc2cccc3c2O[C@@H](CN(C)C(=O)Nc2ccccc2)[C@@H](C)CN([C@@H](C)CO)C3=O)n(C)n1,inactive
14,C[C@@H]1CN([C@H](C)CO)C(=O)c2c(c3ccccc3n2C)-c2ccccc2CO[C@H]1CN(C)Cc1cccc(C(F)(F)F)c1,inactive
15,CC(C)(C)OC(=O)N1CC[C@H](c2cn(-c3ccc(C(F)(F)F)cc3)nn2)[C@@H]1C(=O)Nc1cccc2cccnc12,inactive
16,Cc1ccc(S(=O)(=O)N(C)C[C@H]2Oc3ccc(NS(=O)(=O)c4ccc(F)cc4)cc3C(=O)N([C@H](C)CO)C[C@H]2C)cc1,inactive
17,C[C@@H]1CN([C@@H](C)CO)C(=O)c2cccc(NC(=O)Nc3ccc(C(F)(F)F)cc3)c2O[C@H]1CN(C)Cc1ccc(Oc2ccccc2)cc1,active
18,C[C@@H]1CN([C@@H](C)CO)C(=O)c2cc(NC(=O)NC3CCCCC3)ccc2O[C@H]1CN(C)C(=O)Nc1cccc2ccccc12,inactive
19,C[C@@H]1CN([C@H](C)CO)C(=O)c2cc(NC(=O)Nc3ccc4c(c3)OCO4)ccc2O[C@H]1CN(C)C(=O)Nc1cccc2ccccc12,inactive
20,CNC(=O)Nc1ccc(-c2nc(N3C[C@H]4CC[C@@H](C3)O4)c3cnn(C4CCC5(CC4)OCCO5)c3n2)cc1,active

row,Structure (SMILES),cytotoxicity call
1,C[C@@H]1CN([C@H](C)CO)C(=O)c2cc(NC(=O)Nc3ccc(F)cc3)ccc2O[C@H]1CN(C)Cc1ccc(Oc2ccccc2)cc1,inactive
2,COc1ccccc1S(=O)(=O)N[C@H]1CC[C@H](CCNC(=O)C2CCOCC2)O[C@H]1CO,inactive
3,COc1ccc(O)c(N)c1,inactive
4,CC(C)NC(=O)Nc1ccc2c(c1)C(=O)N([C@H](C)CO)C[C@@H](C)[C@@H](CN(C)Cc1ccc3c(c1)OCO3)O2,inactive
5,COc1ccccc1-c1cccc(-c2nc(C(=O)Nc3nccs3)cc3c2[C@@H](CCO)N(C(=O)CC2CC2)C3)c1,inactive
6,C[C@H]1CN([C@@H](C)CO)C(=O)c2cccc(NC(=O)Nc3ccc(C(F)(F)F)cc3)c2O[C@H]1CN(C)C(=O)Nc1ccc(C(F)(F)F)cc1,inactive
7,CCCC#Cc1cnc2c(c1)C(=O)N([C@H](C)CO)C[C@H](C)[C@H](CN(C)S(=O)(=O)c1cn(C)cn1)O2,inactive
8,CC(C)CCCC(C)C1CCC2C3CC(=O)C4CC(O)CCC4(C)C3CCC12C (stereo not drawn) [5alpha-CHOLESTAN-3beta-OL-6-ONE ],inactive
9,CC(C)(C)c1ccc(C(=O)Nc2cccc(C(F)(F)F)c2)cc1,inactive
10,COc1ccc(cc1)S(=O)(=O)N1CC[C@]2(CC1)CN([C@H](CO)c1c2c2ccc(cc2n1C)OC)C(=O)CN(C)C,active
11,C[C@@H]1CCCCO[C@@H](CN(C)CC2CCCCC2)[C@@H](C)CN([C@@H](C)CO)C(=O)c2cc(NC(=O)Nc3ccc(F)cc3)ccc2O1,inactive
12,C[C@@H]1CN([C@@H](C)CO)C(=O)c2cc(NS(=O)(=O)c3ccc(Cl)cc3)ccc2O[C@H]1CN(C)Cc1ccc(C(F)(F)F)cc1,inactive
13,Cc1ccc(S(=O)(=O)Nc2ccc3c(c2)CC(=O)N([C@@H](C)CO)C[C@H](C)[C@H](CN(C)CC2CC2)O3)cc1,inactive
14,COCCNC(=O)C[C@@H]1CC[C@H]2[C@@H](COC[C@@H](O)CN2C(=O)Nc2ccc3c(c2)OCO3)O1,inactive
15,CCOc1cc(OCC)cc(C(=O)N[C@@H](Cc2ccc(-n3cc(-c4ccc(C(=O)NO)s4)nn3)cc2)C(=O)OC)c1,inactive
16,C[C@H]1CN([C@@H](C)CO)C(=O)Cc2cc(NS(=O)(=O)c3cccs3)ccc2O[C@H]1CN(C)Cc1ccc(Oc2ccccc2)cc1,inactive
17,CCCN(C)C[C@@H]1OCCCC[C@H](C)Oc2ccc(NC(=O)Nc3ccc(C(F)(F)F)cc3)cc2C(=O)N([C@@H](C)CO)C[C@@H]1C,active
18,CCCNC(=O)N[C@@H]1C=C[C@@H](CC(=O)N2CCN(C)CC2)O[C@@H]1CO,inactive
19,COc1ccc2c3c([nH]c2c1)[C@H](CO)N(C[C@]13CCN(CC1)C(=O)Nc1ccc(cc1)F)C(=O)c1ccc(cc1)F,inactive
20,c1cc(CCN2CCNCC2)ccn1,inactive

row,Structure (SMILES),cytotoxicity call
1,C[C@H]1CN([C@@H](C)CO)S(=O)(=O)c2ccc(C#CC3CC3)cc2O[C@H]1CN(C)C(=O)c1cccc(F)c1,inactive
2,O=C(CN1CCOCC1)NCC[C@@H]1CC[C@@H](NC(=O)Cc2ccccn2)[C@H](CO)O1,inactive
3,COc1ccc(NC(=O)Nc2ccc3c(c2)C(=O)N([C@@H](C)CO)C[C@@H](C)[C@H](CN(C)S(=O)(=O)c2ccc(Cl)cc2)OCCCC[C@@H](C)O3)cc1,inactive
4,CCNC(=O)c1cc2c(c(-c3cccc(-c4cc5ccccc5o4)c3)n1)[C@@H](CCO)N(C(=O)NC(C)C)C2,inactive
5,Cc1noc(C)c1S(=O)(=O)Nc1ccc2c(c1)C(=O)N([C@@H](C)CO)C[C@@H](C)[C@@H](CN(C)C(=O)Nc1ccc(C(F)(F)F)cc1)OCCCC[C@@H](C)O2,inactive
6,CN(C)c1ccc2c(=O)[nH][nH]c(=O)c2c1,inactive
7,COc1ccc(S(=O)(=O)N(C)C[C@H]2Oc3ccc(N(C)C)cc3CC(=O)N([C@@H](C)CO)C[C@@H]2C)cc1,inactive
8,Nc1cccc(-n2cc(CCC(=O)NO)nn2)c1,inactive
9,C[C@@H]1CCCCO[C@H](CN(C)C(=O)Nc2ccccc2)[C@H](C)CN([C@@H](C)CO)C(=O)c2cc(NS(=O)(=O)c3ccccc3)ccc2O1,inactive
10,CCC(=O)OCN1C(=O)C=CC1=O,inactive
11,CCCCCCCCNC[C@@H](O)[C@H](O)[C@@H](O)[C@@H](O)CO,inactive
12,COc1cccc(NC(=O)N(C)C[C@H]2Oc3cc(C#Cc4ccncc4)ccc3S(=O)(=O)N([C@@H](C)CO)C[C@H]2C)c1,inactive
13,CCCc1nc2c(C)cc(-c3nc4ccccc4n3C)cc2n1Cc1ccc(-c2ccccc2C(=O)O)cc1,inactive
14,C[C@@H]1CN([C@@H](C)CO)C(=O)Cc2cc(NC(=O)Cc3ccccc3)ccc2O[C@H]1CN(C)Cc1ccc(C(F)(F)F)cc1,inactive
15,CCOC(=O)CN1CCN(C=O)CC1,inactive
16,C[C@@H]1CCCCO[C@H](CN(C)C(=O)Nc2ccc(C(F)(F)F)cc2)[C@@H](C)CN([C@H](C)CO)C(=O)c2cc(NS(=O)(=O)c3ccccc3)ccc2O1,inactive
17,C[C@H]1CCCCO[C@@H](CN(C)Cc2ccc(C(=O)O)cc2)[C@@H](C)CN([C@@H](C)CO)C(=O)c2cc(NC(=O)NC3CCCCC3)ccc2O1,inactive
18,CC(C)NC(=O)N(C)C[C@@H]1Oc2ccc(NC(=O)C3CCCCC3)cc2C(=O)N([C@@H](C)CO)C[C@H]1C,inactive
19,COc1ccccc1C#Cc1ccc2c(c1)O[C@H](CN(C)Cc1cccnc1)[C@@H](C)CN([C@@H](C)CO)S2(=O)=O,active
20,COc1ccc2c3c([nH]c2c1)[C@H](CO)N(C[C@]13CCN(CC1)C(=O)Nc1ccccc1)C(=O)Nc1ccc(cc1)F,inactive
